An excerpt weighted towards active compounds, which were near 1.6% of everything screened.
KCNQ2 block: inhibitors of rat KCNQ2 potassium channel | O88943 | CHO-K1 KCNQ2, FluxOR thallium flux, 20 min; stronger effect = lower value | B-score at 10 µM | 310,000 tested, 1.1% active | AID 2156;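 active = fluorescence ratio B-score at most minus 3 library SDs, with starting brightness B-score within 2 library SDs, cut at about -5.5 in these data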
Target sequence (O88943 whole entry, looked up): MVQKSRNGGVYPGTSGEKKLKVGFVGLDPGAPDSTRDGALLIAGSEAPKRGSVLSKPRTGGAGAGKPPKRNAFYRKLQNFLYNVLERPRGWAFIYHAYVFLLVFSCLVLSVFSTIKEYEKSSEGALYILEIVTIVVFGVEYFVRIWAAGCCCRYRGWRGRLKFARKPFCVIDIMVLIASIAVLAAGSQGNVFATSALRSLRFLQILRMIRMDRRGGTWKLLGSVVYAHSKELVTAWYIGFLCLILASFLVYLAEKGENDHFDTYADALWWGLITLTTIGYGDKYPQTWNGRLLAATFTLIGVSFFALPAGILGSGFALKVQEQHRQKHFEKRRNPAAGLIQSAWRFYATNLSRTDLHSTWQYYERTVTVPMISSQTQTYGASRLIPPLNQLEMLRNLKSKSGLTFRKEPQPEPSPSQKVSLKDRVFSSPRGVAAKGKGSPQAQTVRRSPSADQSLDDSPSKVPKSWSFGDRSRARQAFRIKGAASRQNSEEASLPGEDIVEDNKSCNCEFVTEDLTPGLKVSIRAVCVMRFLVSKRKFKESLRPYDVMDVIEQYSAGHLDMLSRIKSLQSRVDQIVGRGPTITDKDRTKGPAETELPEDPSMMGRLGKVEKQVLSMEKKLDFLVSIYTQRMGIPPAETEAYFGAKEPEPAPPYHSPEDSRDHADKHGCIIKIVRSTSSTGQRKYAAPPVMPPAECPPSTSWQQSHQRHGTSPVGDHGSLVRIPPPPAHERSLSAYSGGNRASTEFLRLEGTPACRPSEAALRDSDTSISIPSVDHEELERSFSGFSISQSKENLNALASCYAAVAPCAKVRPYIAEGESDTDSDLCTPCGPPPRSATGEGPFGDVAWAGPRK
KCNQ2 enhance: enhances the rat KCNQ2 potassium channel. CHO-K1 KCNQ2, FluxOR thallium flux fluorescence; stronger effect = higher value. AID 2239. O88943. B-score at 10 µM. 310,000 tested, 0.54% active;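 active = fluorescence ratio B-score at least 3 SD of library B-scores, with initial fluorescence B-score within 3 of them, cut at about 5.3 in these data; same plate scores as AID 2156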;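 note: B-score of peak minus minimum over baseline fluorescence ratio after K+ and Tl+ stimulus; positive B-score means potentiation of KCNQ2 with more thallium influx and brighter signal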
Kir21 confirm: confirmation of mouse Kir2.1 potassium channel inhibitors | shares compounds with KCNQ2 enhance | Kir2.1-expressing cells, FluxOR thallium flux fluorescence; stronger effect = lower value | Tl flux remaining, % of negative control (stronger effect = lower value), % at 10 µM | 2,300 tested, 41% active | AID 2032;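 active = Primary-screen hit whose thallium flux fell at least 3 control SD below untreated wells in both duplicates, with normal baseline fluorescence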;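 note: 0% = blank wells without stimulus and 100% = stimulated no-compound controls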
HEK293 ctr: parental HEK293 activity in Kir2.1 inhibitor counter-screen; AID 2105; 2,300 tested, 19% active; parental HEK293 cells, FluxOR thallium flux fluorescence; 0% = unstimulated blank wells; shares compounds with KCNQ2 enhance; FluxOR signal as % of negative control (100 = no effect), % at 10 µM;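 active = dye signal at least 3 control SD above or below untreated wells in both duplicates, raw fluorescence within 3, either direction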;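 note: percent is based on the flux ratio of peak minus minimum fluorescence over baseline F0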
CHO-K1 ctr: alters thallium flux in parental CHO-K1 cells, KCNQ2 counter-screen; shares compounds with KCNQ2 enhance; FluxOR thallium flux fluorescence; zero = vehicle mean+3SD, 100% = vehicle-minus-blank window; activity increase over 3SD of controls, % at 10 µM; 1,200 tested, 43% active;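 active = signal rise of at least 3 SD above the untreated control mean, in both duplicate wells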;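 note: counter screen of KCNQ2 potentiator hits so any rise reflects channel-independent effects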
KCNQ1 sel pot: tests whether KCNQ2 potentiators also act on human KCNQ1 | AID 2283 | CHO KCNQ1 stable, FluxOR thallium flux fluorescence; beyond 3SD, as % of vehicle-control signal | shares compounds with KCNQ2 enhance | 1,200 tested, 28% active | activation over 3SD threshold, % at 10 µM;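 active = fluorescence ratio rise of at least 3 SD of vehicle wells above their mean, in both replicate wells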;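 note: 0% = vehicle mean plus 3 SD and 100% = vehicle minus unstimulated blank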
KCNQ2 pot confirm: rat KCNQ2 channel potentiator confirmation; CHO-KCNQ2 cells, FluxOR thallium flux fluorescence; shares compounds with KCNQ2 enhance; 1,200 tested, 68% active; potentiation, less the hit threshold, % at 10 µM; AID 2287;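 active = fluorescence ratio rising 3 SD or more over the vehicle control mean in both replicates, plus primary screen hit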;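 note: peak minus minimum thallium fluorescence divided by baseline after K/Tl stimulus; 0% = vehicle mean plus 3 SD and 100% = vehicle minus unstimulated blank difference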
Kir21 spec: selectivity of KCNQ2 potentiators: effect on mouse Kir2.1 | HEK293 Kir2.1, FluxOR thallium flux fluorescence | shares compounds with KCNQ2 enhance | 1,200 tested, 2% active | activity over 3SD threshold, % at 10 µM;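 active = fluorescence ratio rise of at least 3 SD above the vehicle-control mean, seen in both replicates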;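 note: 0% = vehicle mean plus 3 SD and 100% = vehicle minus no-stimulus blank window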
Numbers without * were called inactive; i = inactive; · = no result shown.

SMILES	KCNQ2 block	KCNQ2 enhance	Kir21 confirm	HEK293 ctr	others
COc1ccc(-c2c[n+](CC(=O)OC3CC(C)CCC3C(C)C)c3n2CCC3)cc1 (centres undefined)	i	0.47	·	·
COc1ccc(S(=O)(=O)Nc2cc3c4c(oc3c3ccccc23)CCCC4=O)cc1	i	·	·	·
Oc1ccccc1Nc1nc(NCc2ccco2)c2ccccc2n1	i	·	·	·
Cn1cc(Cl)c(C(=O)OCC(=O)c2ccccc2)n1	i	0.35	·	·
Cc1ccc(O)c(C(=O)CC(=O)c2ccc(Cl)cc2)c1	i	6.2*	i	i	CHO-K1 ctr=-9;KCNQ1 sel pot=-18;KCNQ2 pot confirm=-11;Kir21 spec=-34
O=[N+]([O-])c1ccc(O)c2cccnc12	i	1	·	·
O=C(NCCc1cn2ccsc2n1)C1CCCCC1	i	0.14	·	·
NC(=O)c1ccc(SCC(=O)OCC(=O)N2CCCC2=O)c([N+](=O)[O-])c1	i	0.56	·	·
Brc1ccc(CSc2nccn2-c2ccccc2)cc1	i	·	·	·
COc1ccc(CC(=O)Nc2ccccc2N2CCCC2)cc1	i	0.91	62%*	i
CCc1ccc(C(C)NC(=O)c2ccc3c(c2)OCO3)cc1 (centres undefined)	i	1	·	·
Cc1cc(OCC(=O)NNC(=S)NC(=O)c2ccc(Br)o2)ccc1Cl	i	8.1*	i	i	CHO-K1 ctr=90*;KCNQ1 sel pot=-3;KCNQ2 pot confirm=-22;Kir21 spec=-40
CN(C)CC/C=C1\c2ccccc2Sc2cc(F)c(Cl)cc21	i	·	·	·
O=C(Nc1ccc(Br)cc1)c1ccccc1Br	i	0.1	·	·
Cc1ccc(Oc2ccccc2NC(=O)C2=COCCO2)cc1	i	·	·	·
COc1ccc(N2CCN(C(=O)NC3CC(=O)N(c4ccc(OC)cc4)C3)CC2)cc1 (centres undefined)	i	·	·	·
O=C(COc1ccc(Br)cc1Cl)NC1CCN(Cc2ccccc2)CC1	i	·	21%*	i
CCOc1ccccc1NC(=O)NNS(=O)(=O)c1cc(OC)ccc1OC	i	1.1	·	·
CC(C)c1ccc(NC(=O)Cn2nnc(C(=O)NCc3ccco3)c2N)cc1	i	·	·	·
Cc1ccc(S(=O)(=O)N(C)CC(=O)Nc2nc3ccccc3s2)cc1	i	·	·	·
CCN(/C=N/c1sc2c(c1C#N)CCCCC2)CC	i	·	·	·
Cc1ccccc1CSc1nnc(-c2ccco2)n1Cc1ccco1	i	·	50%*	i
Nc1ccccc1C(=O)Nc1cccc2ccccc12	i	·	·	·
CC1=C(C(N)=O)C(c2cccs2)n2nc(-c3cccc(C)c3)nc2N1 (centres undefined)	i	0.02	·	·
CCOc1ccc(NC(=O)Cc2ccc(NC3=NC4CS(=O)(=O)CC4S3)cc2)cc1 (centres undefined)	i	17*	i	i	CHO-K1 ctr=8.6*;KCNQ1 sel pot=-18;KCNQ2 pot confirm=-18;Kir21 spec=-30
SMILES	KCNQ2 block	KCNQ2 enhance	Kir21 confirm	HEK293 ctr	others
Cc1ccc(NC(=S)NNc2ncc(C(F)(F)F)cc2Cl)cc1	i	1.9	·	·
O=C(Nc1ccccc1F)C1CC1c1ccccc1 (centres undefined)	i	4.2	·	·
COc1ccc(CNC(=O)CN(c2ccc(C)cc2)S(=O)(=O)c2c(C)nn(C)c2C)cc1	i	·	·	·
CCN1CCSc2ccc(C(=O)NCc3cc(Br)ccc3OC)cc21	i	·	·	·
CCOC(=O)c1c(NC(=O)CCNCc2ccco2)sc2c1CCC2	i	·	28%*	i
Cc1cc(C)c2nc(NNC(=O)c3ccc(S(=O)(=O)N4CC(C)CC(C)C4)cc3)sc2c1 (centres undefined)	i	5.8*	i	i	CHO-K1 ctr=61*;KCNQ1 sel pot=-11;KCNQ2 pot confirm=-22;Kir21 spec=-29
Cc1ccc(S(=O)(=O)NCCSCc2ccccc2)cc1	i	·	64%*	i
S=C(NCc1ccccc1)NC1CCCc2ccccc21 (centres undefined)	i	·	i	i

Screening results (PubChem BioAssay)
